PubChem BioAssay (NCI)
About 83,000 compounds went through this panel and 20% of them were active in at least one assay; those are over-represented in the sample as a whole.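 The test compound was applied at a single concentration to cells in 96-well plates for 48 hours, and percent growth was recorded.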 Activity calls are given as the source filed them. The calls were made as follows: active = growth percent below 10; inactive = the rest.

Columns and labels:
Assay in all cases: NCI-60 one-dose screen, 48 h (100 = growth as untreated, 0 = no growth, -100 = all killed)
Details in all cases: 10 µM unless noted
NCI-H23 lung = system: NCI-H23 lung
NCI-H226 lung = system: NCI-H226 lung
NCI-H322M lung = system: NCI-H322M lung
HOP-62 NSCLC = system: HOP-62 NSCLC
NCI-H460 lung = system: NCI-H460 lung
HOP-92 NSCLC = system: HOP-92 NSCLC
NCI-H522 lung = system: NCI-H522 lung
A549/ATCC NSCLC = system: A549/ATCC NSCLC
786-0 renal = system: 786-0 renal
COLO 205 colon = system: COLO 205 colon

Measured: growth

O=C(/C=C/c1ccccc1)c1cccc(O)c1
inactive: NCI-H23 lung 104% | NCI-H226 lung 93.4% | NCI-H322M lung 93.4% | HOP-62 NSCLC 105% | NCI-H460 lung 101% | HOP-92 NSCLC 96.1% | NCI-H522 lung 95.1% | A549/ATCC NSCLC 92.7% | 786-0 renal 94.6% | COLO 205 colon 110%

COc1cc(C(=O)c2cc(C(C)=O)c3cccc(C)n23)cc(OC)c1OC
inactive: NCI-H23 lung 59.7% | NCI-H226 lung 51.6% | NCI-H322M lung 69.2% | HOP-62 NSCLC 36.7% | NCI-H460 lung 16.1% | HOP-92 NSCLC 33.5% | NCI-H522 lung 19.3% | A549/ATCC NSCLC 50.2% | 786-0 renal 47.1% | COLO 205 colon 11%

CNC(=O)c1cc(N2CCc3cc(NC(=O)Nc4ccc(N5CCOCC5)c(C(F)(F)F)c4)ccc32)ccn1
inactive: NCI-H23 lung 18.7% | NCI-H226 lung 35.2% | NCI-H322M lung 56.2% | HOP-62 NSCLC 12.1% | HOP-92 NSCLC 14.1% | NCI-H522 lung 45.8% | A549/ATCC NSCLC 43.7% | 786-0 renal 27.3% | COLO 205 colon 26.7%
active: NCI-H460 lung 9.77%

CCCc1cc2cc(-n3nc(CC)c4c3CC(C)(C)CC4=O)cc(NC3CCC(O)CC3)c2c(=O)[nH]1 (stereo not given)
active: NCI-H460 lung -12.1% | HOP-92 NSCLC -1.33% | 786-0 renal -12.4% | COLO 205 colon 8.47%
inactive: NCI-H23 lung 18.3% | NCI-H226 lung 13.9% | NCI-H322M lung 35.1% | HOP-62 NSCLC 15.4% | NCI-H522 lung 17.7% | A549/ATCC NSCLC 25%

CC(C)(C)Nc1nc2c(OCCc3ccccc3)cccn2c1-c1cccc(Oc2ccccc2)c1
active: NCI-H460 lung 8.14% | HOP-92 NSCLC -12.8% | NCI-H522 lung -26.1% | 786-0 renal 8.48% | COLO 205 colon -93.8%
inactive: NCI-H23 lung 11.1% | NCI-H226 lung 15.2% | NCI-H322M lung 15.8% | HOP-62 NSCLC 11.1% | A549/ATCC NSCLC 16.3%

CCOC(=O)c1c(NC(=O)c2cccc(C(F)(F)F)c2)sc2c1CCC(=O)C2
active: NCI-H522 lung -4%
inactive: NCI-H23 lung 16% | NCI-H226 lung 71.8% | NCI-H322M lung 95.1% | HOP-62 NSCLC 31.8% | NCI-H460 lung 27.9% | HOP-92 NSCLC 29.9% | A549/ATCC NSCLC 28.9% | 786-0 renal 98.4% | COLO 205 colon 15.8%

Cn1cc(-c2nnc(N)nc2-c2c[nH]c3ccc(F)cc23)c2cc(Br)ccc21
active: NCI-H522 lung -0.551% | COLO 205 colon 9.15%
inactive: NCI-H23 lung 26.4% | NCI-H226 lung 27.4% | NCI-H322M lung 41.8% | HOP-62 NSCLC 30.9% | NCI-H460 lung 13.8% | HOP-92 NSCLC 56.5% | A549/ATCC NSCLC 38.6% | 786-0 renal 21.5%

COc1cc(C(C)=C(c2ccc(OCCN(C)C)cc2)c2ccc(OCCN(C)C)cc2)ccc1F
inactive: NCI-H23 lung 96.5% | NCI-H226 lung 92.9% | NCI-H322M lung 96.6% | HOP-62 NSCLC 97.2% | NCI-H460 lung 106% | HOP-92 NSCLC 73.4% | NCI-H522 lung 99.7% | A549/ATCC NSCLC 113% | 786-0 renal 94.3% | COLO 205 colon 104%

O=C1c2ccccc2C23C(=C(c4cncnc4)c4ccccc42)CCCN13 (stereo not given)
inactive: NCI-H23 lung 102% | NCI-H226 lung 97.4% | NCI-H322M lung 107% | HOP-62 NSCLC 108% | NCI-H460 lung 104% | HOP-92 NSCLC 90.9% | NCI-H522 lung 92.6% | A549/ATCC NSCLC 98.9% | 786-0 renal 96.8% | COLO 205 colon 121%

COc1ccc([C@@H]2C(=O)N(c3cc(OC)c(OC)c(OC)c3)[C@H]2c2ccc(OC)c(O)c2)cc1
inactive: NCI-H23 lung 28.9% | NCI-H226 lung 60.2% | NCI-H322M lung 42.7% | HOP-62 NSCLC 31.3% | HOP-92 NSCLC 25.1% | A549/ATCC NSCLC 29%
active: NCI-H460 lung 4.83% | NCI-H522 lung -39.4% | 786-0 renal 6.33% | COLO 205 colon -79.3%

O=C(CCCCCCNC(=O)C(O)(O)C(F)(F)F)Nc1ccc(-c2ccccc2)cc1
active: NCI-H23 lung 9.87% | HOP-62 NSCLC -4.5% | NCI-H460 lung 7.65% | HOP-92 NSCLC -13.6% | NCI-H522 lung -30.9% | A549/ATCC NSCLC 8.66% | COLO 205 colon -61.9%
inactive: NCI-H226 lung 39.4% | NCI-H322M lung 28.2% | 786-0 renal 22.8%

O=C(O)CC1CCN(c2ccc3nnc(Cl)n3n2)CC1
inactive: NCI-H23 lung 93.9% | NCI-H226 lung 98.7% | NCI-H322M lung 96.2% | HOP-62 NSCLC 93.3% | NCI-H460 lung 108% | HOP-92 NSCLC 96.2% | NCI-H522 lung 96% | A549/ATCC NSCLC 103% | 786-0 renal 100% | COLO 205 colon 107%

Cc1ccc(N2CCN(C3=C(Cl)C(=O)c4ncccc4C3=O)CC2)cc1
inactive: NCI-H23 lung 35.6% | NCI-H226 lung 93.2% | NCI-H322M lung 97.4% | HOP-62 NSCLC 73.1% | NCI-H460 lung 44.8% | HOP-92 NSCLC 84.4% | NCI-H522 lung 45.2% | A549/ATCC NSCLC 91.3% | 786-0 renal 99.5% | COLO 205 colon 75.3%

NC(N)=NS(=O)(=O)c1ccc(N=Nc2c(N)nn(-c3ccc([N+](=O)[O-])cc3[N+](=O)[O-])c2N)cc1
inactive: NCI-H23 lung 98.1% | NCI-H226 lung 93.3% | NCI-H322M lung 92.9% | HOP-62 NSCLC 104% | NCI-H460 lung 107% | HOP-92 NSCLC 88.2% | NCI-H522 lung 97.2% | A549/ATCC NSCLC 103% | 786-0 renal 103% | COLO 205 colon 106%

CCCCSC1=C(Cl)CN(c2ccccc2)C1=O
inactive: NCI-H23 lung 102% | NCI-H226 lung 102% | NCI-H322M lung 101% | HOP-62 NSCLC 111% | NCI-H460 lung 104% | HOP-92 NSCLC 95.7% | A549/ATCC NSCLC 104% | 786-0 renal 108% | COLO 205 colon 125%
active: NCI-H522 lung -9.23%

CN1CCN(Cc2ccc(NC(=O)c3cncc(C#Cc4cnc5ccc(OCC6COC6)nn45)c3)cc2C(F)(F)F)CC1
active: NCI-H23 lung -58% | NCI-H226 lung -65.2% | NCI-H322M lung -36.5% | HOP-62 NSCLC -72.3% | NCI-H460 lung -81% | HOP-92 NSCLC -33.4% | NCI-H522 lung -70.7% | A549/ATCC NSCLC -68.7% | 786-0 renal -85.6% | COLO 205 colon -76.3%

O=C(CSc1nc2ccccc2c(=O)n1-c1ccccc1)N/N=C/c1ccc(Oc2ccc(Br)cc2)cc1
inactive: NCI-H23 lung 49.9% | NCI-H226 lung 77.6% | NCI-H322M lung 86.8% | HOP-62 NSCLC 63.9% | NCI-H460 lung 28% | HOP-92 NSCLC 73% | NCI-H522 lung 48.5% | A549/ATCC NSCLC 42.2% | 786-0 renal 46% | COLO 205 colon 44.4%

Cc1csc(/N=C(N)/N=C(\N)c2cccs2)n1
inactive: NCI-H23 lung 90.5% | NCI-H226 lung 99.1% | NCI-H322M lung 100% | HOP-62 NSCLC 103% | NCI-H460 lung 104% | HOP-92 NSCLC 69.1% | NCI-H522 lung 98.9% | A549/ATCC NSCLC 102% | 786-0 renal 112% | COLO 205 colon 109%

C=CCSC1=NC2C(N(CC)C(=O)N2CC)N1/N=C/C=C/c1ccccc1OC (stereo not given)
inactive: NCI-H23 lung 84% | NCI-H226 lung 78.3% | NCI-H322M lung 102% | HOP-62 NSCLC 80.7% | NCI-H460 lung 84.3% | HOP-92 NSCLC 68.4% | NCI-H522 lung 57.2% | A549/ATCC NSCLC 69.8% | 786-0 renal 98.5% | COLO 205 colon 83.1%

NC1C2CCC1CN(c1cnc(C(=O)Nc3cc(F)cc4cccnc34)cn1)C2 (stereo not given)
inactive: NCI-H23 lung 75.1% | NCI-H226 lung 75.7% | NCI-H322M lung 84.3% | HOP-62 NSCLC 81.2% | NCI-H460 lung 68.1% | HOP-92 NSCLC 47.9% | NCI-H522 lung 72.3% | A549/ATCC NSCLC 68.6% | 786-0 renal 67%
active: COLO 205 colon -0.393%

CC1=C(C)C(=O)C(Nc2cccc(C(=O)OC(C)(C)C)c2)=CC1=O
inactive: NCI-H23 lung 28.8% | NCI-H226 lung 64.5% | NCI-H322M lung 94.5% | HOP-62 NSCLC 78.4% | NCI-H460 lung 93.1% | HOP-92 NSCLC 78.8% | NCI-H522 lung 82.2% | A549/ATCC NSCLC 106% | 786-0 renal 89.9% | COLO 205 colon 107%

O=[N+]([O-])c1ccc(NC(=S)NNC(=S)Nc2ccc(Br)cc2)cc1
inactive: NCI-H23 lung 86.1% | NCI-H226 lung 97.3% | NCI-H322M lung 63.3% | HOP-62 NSCLC 94.9% | NCI-H460 lung 97.6% | HOP-92 NSCLC 99.9% | NCI-H522 lung 81.1% | A549/ATCC NSCLC 83.9% | 786-0 renal 99.2% | COLO 205 colon 112%

NS(=O)(=O)c1nnc(/N=C/c2c(O)[nH]c3ccccc23)s1
inactive: NCI-H23 lung 96.3% | NCI-H226 lung 95% | NCI-H322M lung 104% | HOP-62 NSCLC 86.6% | NCI-H460 lung 105% | HOP-92 NSCLC 88.1% | NCI-H522 lung 99.9% | A549/ATCC NSCLC 108% | 786-0 renal 98.2% | COLO 205 colon 115%

O=C1Nc2ccc(F)cc2/C1=C\C(=O)c1ccc(NS(=O)(=O)c2ccccc2)cc1
inactive: NCI-H23 lung 84.3% | NCI-H226 lung 95.6% | NCI-H322M lung 93.8% | HOP-62 NSCLC 103% | NCI-H460 lung 101% | HOP-92 NSCLC 82.7% | NCI-H522 lung 70.2% | A549/ATCC NSCLC 97.4% | 786-0 renal 98.6% | COLO 205 colon 113%

O=C(CSc1nc2ccccc2c(=O)n1-c1ccccc1)Nc1ccc(S(=O)(=O)Nc2nccs2)cc1
inactive: NCI-H23 lung 86.1% | NCI-H226 lung 73.6% | NCI-H322M lung 77% | HOP-62 NSCLC 80.4% | NCI-H460 lung 85.2% | HOP-92 NSCLC 89.4% | NCI-H522 lung 26.7% | A549/ATCC NSCLC 84.4% | 786-0 renal 66.1% | COLO 205 colon 103%

CC(=O)c1c([Si](C)(C)C)c2cc(C#N)ccn2c1C(=O)c1ccc(Br)cc1
inactive: NCI-H23 lung 84.1% | NCI-H226 lung 76.9% | NCI-H322M lung 85.3% | HOP-62 NSCLC 88.3% | NCI-H460 lung 95.5% | HOP-92 NSCLC 81.9% | NCI-H522 lung 70.5% | A549/ATCC NSCLC 90.3% | 786-0 renal 76.5% | COLO 205 colon 104%
